Source: PubChem BioAssay (The Scripps Research Institute Molecular Screening Center)
An excerpt weighted towards active compounds, which were near 3.5% of everything screened.
GPR151 ag: activators of human GPR151, primary screen, cell-based, PathHunter beta-arrestin, luminescence; G-protein coupled receptor 151 (Homo sapiens), Q8TDV0; PathHunter beta-arrestin GPR151 cells; activation, % at 11.2 µM; 1% of 650,000 active; AID 1508602, 2020; in the data active means activation above about 4.9%
Target sequence (Q8TDV0 whole entry, looked up): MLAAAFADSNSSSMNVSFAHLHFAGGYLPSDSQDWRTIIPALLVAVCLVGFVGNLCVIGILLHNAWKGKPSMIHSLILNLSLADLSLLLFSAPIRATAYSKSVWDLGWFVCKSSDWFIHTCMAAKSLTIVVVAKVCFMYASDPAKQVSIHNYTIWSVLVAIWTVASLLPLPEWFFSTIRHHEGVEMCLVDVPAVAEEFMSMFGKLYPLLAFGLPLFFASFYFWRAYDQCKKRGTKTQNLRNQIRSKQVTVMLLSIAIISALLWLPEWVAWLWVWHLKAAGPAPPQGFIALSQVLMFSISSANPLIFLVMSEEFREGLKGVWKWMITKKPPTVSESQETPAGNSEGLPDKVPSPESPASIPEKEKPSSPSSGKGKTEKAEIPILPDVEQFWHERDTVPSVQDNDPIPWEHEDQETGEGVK
TEAD-YAP block: TEAD-YAP interaction inhibition, primary screen, TEAD-YAP interaction inhibitor project, luminescence, HEK-TIYL cells; TEAD-Gal4/YAP UAS-luciferase luminescence; inhibition, % at 9.12 µM; 1.4% of 640,000 active; AID 1259422, 2018; in the data active means inhibition above about 32%
FBW7 activator: FBW7 E3 ligase activators, primary screen, biochemical, AlphaScreen, human. F-box/WD repeat-containing protein 7 (Homo sapiens), Q969H0. 0.13% of 650,000 active. AlphaScreen FBW7–phospho-cyclin E peptide binding, activator screen. AID 1259310, 2017. normalized activity (activation), % at 26.1 µM; in the data active means normalized activity above about 1.9%;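 further: purified mutant Fbw7 with reduced substrate affinity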
MITF inh: MITF inhibitors, primary screen, biochemical, AlphaScreen, human. Microphthalmia-associated transcription factor (Homo sapiens), O75030. AlphaScreen MITF homodimerization, bead proximity signal. inhibition, % at 2.6 µM. 0.91% of 650,000 active. AID 1259374, 2018; in the data active means inhibition above about 50%
Hits are given with their value; i = inactive.

SMILES | GPR151 ag | TEAD-YAP block | FBW7 activator | MITF inh
O=[N+]([O-])c1cccnc1Nc1cccc(S(=O)(=O)Nc2cccc(C(F)(F)F)c2)c1 | i | i | i | i
O=C1NC(=S)N/C1=C\c1ccc(O)c(Cl)c1 | i | i | i | i
CC(C)Nc1cc(N2CCN(C)CC2)c2noc3c2c1C(=O)c1ccccc1-3 | i | i | i | 52.1
CCOc1ccccc1NS(=O)(=O)c1ccc(OC)cc1 | i | 47 | i | i
CC(C)Oc1ccccc1/C=C(\C#N)C(=O)NCCc1ccccc1 | i | 50 | i | i
CCOC(=O)c1c(Cl)nc(Cl)c(Cl)c1Nc1ccc(OC)cc1 | i | 47 | i | i
COc1ccccc1N(C=O)/C=C1\Sc2ccccc2C1=O | i | 55 | i | i
COc1cc(Br)c(Nc2nc(-c3c(C)nc4sccn34)cs2)c(Br)c1 | i | i | i | i
CCN1C(=O)c2cccc3c(N)ccc(c23)C1=O | i | i | i | 57
CCc1ccc(C(=O)/C=C/Nc2ccc(O)cc2)cc1 | i | i | i | i
COc1ccccc1CNC(=O)[C@@H](NC(=O)c1ccc(C)cc1)C(C)C | i | i | i | i
CN(C)c1cccc(C(=O)OCC(=O)C(C)(C)C)c1 | i | i | i | i
CC1CCC(C(=O)NC(Cc2c[nH]c3ccccc23)C(=O)Nc2cccnc2)CC1 (configuration not stated) | i | 58 | i | i
CN=c1scc(-c2cccs2)n1/N=C/c1ccc[nH]1 | i | 87 | i | i
COc1cc(/C=C2/C(=O)ON=C2c2ccc(Cl)cc2)ccc1O | i | i | i | 60.8
O=C(Nc1ccc(Nc2cc(-n3ccnc3)ncn2)cc1)c1ccc(F)cc1F | i | i | i | i
Cc1ccc(NC(=O)c2cc3n(n2)C(C(F)(F)F)CC(c2ccc(C)cc2)N3)cc1 (configuration not stated) | i | i | i | i
Nc1cc(C(=O)OCC(=O)N2CCc3ccccc32)ccc1Cl | i | i | i | i
O=C(CCl)N(Cc1cccs1)c1ccc2c(c1)OCCO2 | i | 37 | i | i
Cc1ccc(-c2noc(CNC(=O)c3cccc(F)c3)n2)cc1 | i | i | i | i
CC(=O)Nc1ccc(Nc2nc(Nc3ccncc3)nc3c2ncn3-c2ccsc2)cc1 | i | i | i | i
CC1=NN(c2ccccc2)C(=O)C1C(c1ccc([N+](=O)[O-])cc1)C(C#N)C#N (configuration not stated) | i | i | i | i
c1cc(-n2cnc3c(Nc4ccc5c(c4)OCO5)nc(Nc4ccc(N5CCOCC5)cc4)nc32)cs1 | i | 41.8 | i | i
Cc1cccc(Nc2ccc(NCCNC(=O)c3ccc(F)cc3)nn2)n1 | i | i | i | i
CCCCC(C(=O)OCC)(C(=O)OCC)c1cc(Nc2ccc(C)cc2)c2c3c(onc13)-c1ccccc1C2=O | i | i | i | 55
SMILES | GPR151 ag | TEAD-YAP block | FBW7 activator | MITF inh
Cc1nc2ccccn2c1-c1csc(Nc2cccc(Cl)c2C)n1 | i | i | i | i
O=C(COc1ccccc1)Nc1ccc(N2CCC(NCc3ccccc3)CC2)cc1 | i | 34 | i | i
COc1cc(C=O)ccc1OCCN1CCOCC1 | i | 40 | i | i
CCn1c2cc(C)sc2c2cnn(Cc3nccc(OC)c3OC)c(=O)c21 | i | i | i | i
C=CCOc1ccc(C=C2C(=O)N(C)C(=S)N(C)C2=O)cc1I | i | i | i | i
CCN(CC)c1ccc(C(=O)NCCO)cc1 | i | i | i | i
O=C(c1ccccc1F)N1CCCC(c2nc(N3CCOCC3)ncc2-c2ccncc2)C1 (configuration not stated) | i | 56 | i | i
Cc1cc(O)c2c(c1)C(=O)c1cccc(O)c1C2=O | i | i | i | i
CCOc1ccccc1NC(=O)CSc1nnc(-c2ccc(OC)cc2)n1-n1cccc1 | i | 41 | i | i
CNc1nc(-c2ccc3c(c2)CCN3C(=O)C2CC2)cs1 | i | 62.6 | i | i
CCN(CC)CCNc1ccc(CO)c2sc3ccccc3c(=O)c12 | i | 34 | i | i
COc1ccccc1OCC(=O)Nc1cccc(Oc2ccc3c(c2)C(=O)NC3=O)c1 | i | i | i | i
CC(=O)c1cccc(-c2nc(NCc3cccnc3)c3ncn(C(C)C)c3n2)c1 | i | 59 | i | i
O=C(O)C1C2CC=CC2c2cc(Br)cc3c2N1CC1CC=CC31 (configuration not stated) | i | i | 5.5 | i
Oc1ccc(/C=N/N2CCN(Cc3ccccc3)CC2)cc1O | i | i | i | i
Nc1ccc(C(=O)OCc2nc3cc4ccccc4cc3[nH]2)cc1 | i | 48.2 | i | i
Cc1ccccc1OCC1=NN2C(=N)/C(=C/c3ccc([N+](=O)[O-])o3)C(=O)N=C2S1 | i | i | i | i
O=c1[nH]c(=S)n(Cc2ccco2)c(O)c1/C=C1\C=CC=N1 | i | i | i | 101
CSc1ccc(CN2CCCC(CNC(=O)c3cccnc3)C2)cc1 (configuration not stated) | i | i | i | i
CC1CC(C)C[N+](=C2C=C(N3CCCC3)CC(C)(C)C2)C1 (configuration not stated) | i | 77 | i | i
O=C(O)CC1c2ccccc2CCN1S(=O)(=O)c1ccccc1 (configuration not stated) | i | i | i | i
COC(=O)c1ccc(CC2(C)C(=O)Nc3c(-c4cccc(OC)c4)cccc32)o1 (configuration not stated) | i | i | i | i
Nc1ccc2oc(-c3cc(Br)ccc3Cl)nc2c1 | i | 41 | i | i
CCCN1CCN(c2cc(Nc3cccc(OC)c3)c3c4c(onc24)-c2ccccc2C3=O)CC1 | i | i | i | 61
C=CCOc1ccc(C=C2C(=O)N(C)C(=S)N(C)C2=O)cc1OC | i | i | i | 67
SMILES | GPR151 ag | TEAD-YAP block | FBW7 activator | MITF inh
COc1cc(C2C3=C(CC(C)(C)CC3=O)Nc3c2ccc2ccccc32)cc(Br)c1O (configuration not stated) | i | 59.5 | i | i
CCCOc1ccc(N/C(N)=N/c2nc(C)cc(C)n2)cc1 | i | 35 | i | i
COc1ccc(-c2nc(CSCC(=O)NCC(OC)OC)c(C)o2)cc1 | i | i | i | i
O=C(COc1ccc(Cl)cc1[N+](=O)[O-])Nc1ccccc1 | i | 33.7 | i | i
Cc1ccccc1N(CC(=O)N1CCN(c2ccc(F)cc2)CC1)S(C)(=O)=O | i | i | i | i
COc1ccc(Cl)cc1CNC(C)(C)C | i | i | i | i
CN1CCN(C2CCN(c3cccc(Cl)c3)CC2)CC1CCO (configuration not stated) | i | i | i | i
COc1ccccc1N=C1SCCN1C(=O)c1ccc([N+](=O)[O-])o1 | i | i | 2.2 | i
COc1cccc(C(=O)/C=C\Nc2ccc(C)cc2)c1 | i | 59.5 | i | i
c1ccc(-n2cnc3c(NCc4nc5ccccc5[nH]4)nc(-c4ccc(N5CCOCC5)nc4)nc32)cc1 | i | 44 | i | i
Cc1cccc(-n2ncc3c(N4CCC(C)CC4)ncnc32)c1 | i | i | i | i
CCCS(=O)(=O)NNC(=O)CCN1CCN(Cc2ccccc2)CC1 | i | i | i | i
CC(C)(C)c1ccc(C(=O)NCCOc2ccccc2Cl)cc1 | i | 66 | i | i
